Measured values from the supplement of paper PMC13380429.

System: Vero E6 infected with SARS-CoV-2
Assay: inhibition of SARS-CoV-2 cytopathic effect; higher = more antiviral protection, active = above 15
Conditions: 48 h

Measured: inhibition of SARS-CoV-2 cytopathic effect

C[C@@]1(CO)[C@H](O)CC[C@@]2(C)[C@H]1CC[C@H]1C[C@@H]3C[C@@]12CC[C@]3(O)CO [aphidicolin]
inactive: 1 nM -5.87% | 8.33 nM -3.68% | 100 nM -2.81% | 833.33 nM -0.76% | 10000 nM -2.66%

COc1ccc(NS(=O)(=O)c2ccc(I)cc2)cc1N1CCN(C)CC1
inactive: 1 nM 0.59% | 8.33 nM -5.4% | 100 nM 0.99% | 833.33 nM 0.95% | 10000 nM -1.3%

CN1CCN(C2=Cc3ccccc3Oc3ccc(Cl)cc32)CC1
inactive: 1 nM 1.06% | 8.33 nM 0.31% | 100 nM -0.45% | 833.33 nM -1.6% | 10000 nM -1.46%

N#Cc1ccc2[nH]c(O)c(-c3ccc(CN4CCOCC4)cn3)c2c1
inactive: 1 nM -0.78% | 8.33 nM -0.13% | 100 nM -0.01% | 833.33 nM 4.77% | 10000 nM 11.4%

Cc1c(C2CCN(CCc3ccccc3)CC2)noc1-c1ccc(Cl)cc1
inactive: 1 nM -1.74% | 8.33 nM 5.24% | 100 nM 6.13% | 833.33 nM 4.32% | 10000 nM -5.7%

O=C(O)/C=C/c1ccc(O)cc1 [naringeninic-acid]
inactive: 1 nM 1.32% | 8.33 nM -1.82% | 100 nM -12% | 833.33 nM -0.34% | 10000 nM -0.09%

CCNC(=O)c1n[nH]c(-c2cc(Cl)c(O)cc2O)c1-c1ccc(OC)cc1
inactive: 1 nM -4.03% | 8.33 nM -4.15% | 100 nM -2.27% | 833.33 nM -3.38% | 10000 nM -0.29%

Nc1cc(Cl)c(N=C2NCCN2)c(Cl)c1 [apraclonidine]
inactive: 1 nM -2.77% | 8.33 nM 1.32% | 100 nM -1.3% | 833.33 nM -1.26% | 10000 nM -0.76%

CC(C)(CO)[C@@H](O)C(=O)NCCC(=O)O [pantothenic-acid]
inactive: 1 nM 0.14% | 8.33 nM -0.18% | 100 nM 0.03% | 833.33 nM -0.87% | 10000 nM 2.81%

CCCCCCCCCCCCOS(=O)(=O)O [dodecyl-sulfate]
inactive: 1 nM -0.285% | 8.33 nM 1.83% | 100 nM 1.98% | 833.33 nM 0.175% | 10000 nM 0.47%

CC(C)(C)/[N+]([O-])=C/c1ccc(S(=O)(=O)O)cc1S(=O)(=O)O
inactive: 1 nM -1.02% | 8.33 nM -0.15% | 100 nM -0.41% | 833.33 nM 0.47% | 10000 nM 0.8%

O=C(NCc1cccc(O)c1)Nc1nc(-c2ccncc2)cs1
inactive: 1 nM 1.7% | 8.33 nM 1.65% | 100 nM -1.57% | 833.33 nM -6.16% | 10000 nM -6.11%

C/C(=C(\CCOP(=O)(O)O)SC(=O)c1ccccc1)N(C=O)Cc1cnc(C)nc1N [benfotiamine]
inactive: 1 nM 0.45% | 8.33 nM 2.17% | 100 nM 2.51% | 833.33 nM 1.61% | 10000 nM 0.69%

CO/N=C(\C(=O)N[C@@H]1C(=O)N2C(C(=O)[O-])=C(C[n+]3ccn4ncccc43)CS[C@H]12)c1nsc(N)n1 [cefozopran]
inactive: 1 nM -1.88% | 8.33 nM 1.38% | 100 nM -0.43% | 833.33 nM -0.82% | 10000 nM -0.02%

Cc1c(C(=O)NN2CCCCC2)nn(-c2ccc(Cl)cc2Cl)c1-c1ccc(I)cc1
inactive: 1 nM 0.54% | 8.33 nM -3.71% | 100 nM 3.18% | 833.33 nM 1.67% | 10000 nM 2.28%

NNCCc1ccccc1 [phenelzine]
inactive: 1 nM 1.22% | 8.33 nM -0.85% | 100 nM -0.27% | 833.33 nM -0.81% | 10000 nM 3%

C#C[C@]1(OC(C)=O)CC[C@H]2[C@@H]3CCC4=C[C@@H](OC(C)=O)CC[C@@H]4[C@H]3CC[C@@]21C [ethynodiol-diacetate]
inactive: 1 nM 1.35% | 8.33 nM 3.73% | 100 nM 2.52% | 833.33 nM -2.62% | 10000 nM -1.63%

CCCCCCNC(=O)Nc1ccc(S(=O)(=O)Nc2ccc(CCNC[C@H](O)COc3ccc(O)cc3)cc2)cc1
inactive: 1 nM 0.66% | 8.33 nM 0.75% | 100 nM 0.54% | 833.33 nM 2.18% | 10000 nM 1.5%

COc1ccc(C2(O)CCC(N3CC[C@@H](NC(=O)CNC(=O)c4cccc(C(F)(F)F)c4)C3)CC2)cn1 (stereo not given in full)
inactive: 1 nM -0.385% | 8.33 nM 0.89% | 100 nM -1.07% | 833.33 nM -1.1% | 10000 nM -0.44%
